From PubChem BioAssay (NCI)
This is part of a sample that, as a whole, favours compounds with a hit. Of some 83,000 tested, about 20% had one in any assay.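 Cell lines were cultured in 96-well plates, exposed to a single compound concentration, and assessed for percent growth 48 hours later.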

How the values were obtained:
Assay in all cases: NCI-60 one-dose screen, 48 h (100 = growth as untreated, 0 = no growth, -100 = all killed)
Details in all cases: 10 µM unless noted; active means growth percent below 10; inactive means the rest
[1] = test system: SK-MEL-2 melanoma
[2] = test system: EKVX NSCLC
[3] = test system: SN12C renal
[4] = test system: UO-31 renal
[5] = test system: TK-10 renal
[6] = test system: ACHN renal
[7] = test system: CAKI-1 renal
[8] = test system: A498 renal
[9] = test system: HL-60(TB) leukemia
[10] = test system: CCRF-CEM leukemia
[11] = test system: MOLT-4 leukemia
[12] = test system: SR leukemia
[13] = test system: RPMI-8226 leukemia
[14] = test system: OVCAR-8 ovarian
[15] = test system: OVCAR-5 ovarian
[16] = test system: OVCAR-4 ovarian
[17] = test system: SK-OV-3 ovarian
[18] = test system: IGROV1 ovarian
[19] = test system: OVCAR-3 ovarian
[20] = test system: HS 578T breast

Measured: growth

C[C@]12CC[C@H](O)C[C@@H]1CC[C@@H]1[C@@H]2CC[C@]2(C)OC(=O)CC[C@@H]12
inactive: [1] 108% | [2] 89% | [3] 96.8% | [4] 83.1% | [5] 97.5% | [6] 107% | [7] 92.8% | [8] 109% | [9] 94.4% | [10] 114% | [11] 113% | [12] 125% | [13] 102% | [14] 85.6% | [15] 93.7% | [16] 104% | [17] 85% | [18] 93.1% | [19] 99% | [20] 111%

CNC(=O)Oc1ccc(Cl)cc1SSc1cc(Cl)ccc1OC(=O)NC
inactive: [1] 77.5% | [2] 109% | [3] 70.9% | [4] 64.6% | [5] 123% | [6] 87.2% | [7] 97.1% | [8] 98% | [9] 61.3% | [10] 50.7% | [11] 52.9% | [12] 67.7% | [13] 48.1% | [14] 78.8% | [15] 121% | [16] 74.5% | [17] 104% | [18] 77.4% | [19] 54.7% | [20] 85.6%

OCCN=Cc1c[nH]c2ccccc12
inactive: [1] 109% | [2] 93.8% | [3] 93.3% | [4] 75.7% | [5] 122% | [6] 94.3% | [7] 80.4% | [8] 107% | [9] 101% | [10] 114% | [11] 101% | [12] 95.4% | [13] 120% | [14] 100% | [15] 91% | [16] 94% | [17] 98.6% | [18] 104% | [19] 97.7% | [20] 97.5%

O=C(O)C(F)F
inactive: [1] 120% | [2] 101% | [3] 104% | [4] 94.9% | [5] 97.7% | [6] 116% | [7] 102% | [8] 84.4% | [9] 96% | [10] 110% | [11] 102% | [12] 109% | [13] 114% | [14] 105% | [15] 106% | [16] 112% | [17] 98.5% | [18] 114% | [19] 115% | [20] 96.2%

C[N+]1(CC#CC[N+]2(C)CCCC2)CCCC1
inactive: [1] 98.5% | [2] 97.5% | [3] 102% | [4] 94.4% | [5] 96.3% | [6] 108% | [7] 97.1% | [8] 84.6% | [9] 94.1% | [10] 107% | [11] 103% | [12] 96.7% | [13] 109% | [14] 111% | [15] 101% | [16] 105% | [17] 98.3% | [18] 105% | [19] 102% | [20] 107%
